Records with an inconclusive call do not appear. Calls of active or inactive are those of the source. Calls come from the whole dose curve; as a rule, active = well fitted curve in the direction sought with a large enough effect; inconclusive = small, poorly fitted or top-dose-only effect, or another doubt; inactive = no such curve, though single readings can be large; an effect the other way counts as inactive or inconclusive. Positions of bridges follow the written chain, without caps; N, C: chain ends. Non-standard residues stand in square brackets, D forms with d. Residues, ends and D or L forms follow the SMILES beside them. ξ: configuration not given here. *: point of attachment. Octanoyl(6-Me) = CCC(C)CCCCC(=O)*; ξThr(3R) = C[C@@H](O)C(N)C(=O)O; dDab = NCC[C@@H](N)C(=O)O; Dab = NCC[C@H](N)C(=O)O
Legend:
[1] = Quantitative High-Throughput drug screen in 47 multiple myeloma cell lines against the NCATS MIPE library collection: ARD_JJKsccE7 cell viability assay (AID 1918929; note: potency is the fitted concentration of half-maximal effect)
Summary of the method: (§1)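 Luminescent ATP measurement with CellTiter-Glo gives viability, scaled between DMSO-only wells (100%) and media-only wells (0%). Cells, 500 per well, faced library compounds for 48 hours at 37C.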

[2] = Quantitative High-Throughput drug screen in 47 multiple myeloma cell lines against the NCATS MIPE library collection: KMM1_JCRB cell viability assay (AID 1918960); note: nearly all actives have a fitted effect of over 30% in size; note: potency is the fitted concentration of half-maximal effect
Summary of the method: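 Myeloma cells, 500 per well, were exposed to MIPE 4.0 drugs by pin transfer for 48 h at 37 °C, 5% CO2. Viability was read as ATP luminescence with CellTiter-Glo, normalised to DMSO-only (100%) and medium-only (0%) wells.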

[3] = Quantitative High-Throughput drug screen in 47 multiple myeloma cell lines against the NCATS MIPE library collection: JIM3_ECACC cell viability assay (AID 1918963; note: nearly all actives have a fitted effect of over 35% in size; note: potency is the fitted concentration of half-maximal effect)
Summary of the method: (§2)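 Inhibition of cell viability is measured here. Each line was plated at 500 cells per well, treated with MIPE 4.0 drugs, kept 48 hours at 37C, then assayed for ATP content by CellTiter-Glo luminescence.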

[4] = Quantitative High-Throughput drug screen in 47 multiple myeloma cell lines against the NCATS MIPE library collection: INA6_PLB cell viability assay (AID 1918965; note: nearly all actives have a fitted effect of over 55% in size; note: potency is the fitted concentration of half-maximal effect)
Summary of the method: (§3)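 qHTS of the MIPE 4.0 collection: 500 myeloma cells/well, 48 h drug exposure at 37C in 5% CO2, then CellTiter-Glo for 5 min at room temperature before luminescence reading.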

[5] = Quantitative High-Throughput drug screen in 47 multiple myeloma cell lines against the NCATS MIPE library collection: JJN3_DSMZ cell viability assay (AID 1918966; note: nearly all actives have a fitted effect of over 50% in size; note: potency is the fitted concentration of half-maximal effect)
Summary of the method: as §1

[6] = Quantitative High-Throughput drug screen in 47 multiple myeloma cell lines against the NCATS MIPE library collection: H1112_PLB cell viability assay (AID 1918967; note: nearly all actives have a fitted effect of over 30% in size; note: potency is the fitted concentration of half-maximal effect)
Summary of the method: as §1

[7] = Quantitative High-Throughput drug screen in 47 multiple myeloma cell lines against the NCATS MIPE library collection: KMS12PE_JCRB cell viability assay (AID 1918972); note: nearly all actives have a fitted effect of over 30% in size; note: potency is the fitted concentration of half-maximal effect
Summary of the method: as §3

[8] = Quantitative High-Throughput drug screen in 47 multiple myeloma cell lines against the NCATS MIPE library collection: KMS20_JCRB cell viability assay (AID 1918973); note: nearly all actives have a fitted effect of over 45% in size; note: potency is the fitted concentration of half-maximal effect
Summary of the method: as §1

[9] = Quantitative High-Throughput drug screen in 47 multiple myeloma cell lines against the NCATS MIPE library collection: MOLP8_DSMZ cell viability assay (AID 1918977); note: nearly all actives have a fitted effect of over 45% in size; note: potency is the fitted concentration of half-maximal effect
Summary of the method: (§4)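 Viability after 48 h drug exposure was measured as ATP-dependent luminescence. Cells, 500 per well, sat at 37 °C under 5% CO2; DMSO wells set 100%, media-only wells 0%.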

[10] = Quantitative High-Throughput drug screen in 47 multiple myeloma cell lines against the NCATS MIPE library collection: NCIH929_DSMZ cell viability assay (AID 1918978); note: nearly all actives have a fitted effect of over 35% in size; note: potency is the fitted concentration of half-maximal effect
Summary of the method: as §4

[11] = Quantitative High-Throughput drug screen in 47 multiple myeloma cell lines against the NCATS MIPE library collection: Karpas25_ECACC cell viability assay (AID 1918968; note: nearly all actives have a fitted effect of over 35% in size; note: potency is the fitted concentration of half-maximal effect)
Summary of the method: as §1

[12] = Quantitative High-Throughput drug screen in 47 multiple myeloma cell lines against the NCATS MIPE library collection: KMS27_JCRB cell viability assay (AID 1918970); conditions: KMS27 myeloma cells, CellTiter-Glo ATP viability, 48 h; viability (% of DMSO): at 45.8 µM (top of the series); note: nearly all actives have a fitted effect of over 30% in size; note: potency is the fitted concentration of half-maximal effect
Summary of the method: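 Myeloma cells (500 per well) were exposed to MIPE 4.0 compounds for 48 h at 37 °C, 5% CO2; viability was read as ATP luminescence with CellTiter-Glo, normalized to DMSO-only (100%) and media-only (0%) wells.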

[13] = Quantitative High-Throughput drug screen in 47 multiple myeloma cell lines against the NCATS MIPE library collection: KMS26_JCRB cell viability assay (AID 1918975); note: nearly all actives have a fitted effect of over 45% in size; note: potency is the fitted concentration of half-maximal effect
Summary of the method: (§5)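 Viability readout: CellTiter-Glo luminescence following 5 min room-temperature incubation with reagent. Prior exposure: 48 h, 37C, humidified 5% CO2, 500 cells per well.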

[14] = Quantitative High-Throughput drug screen in 47 multiple myeloma cell lines against the NCATS MIPE library collection: JIM1_ECACC cell viability assay (AID 1918964; note: potency is the fitted concentration of half-maximal effect)
Summary of the method: as §1

[15] = Quantitative High-Throughput drug screen in 47 multiple myeloma cell lines against the NCATS MIPE library collection: KMS12BM_JCRB cell viability assay (AID 1918971); note: nearly all actives have a fitted effect of over 35% in size; note: potency is the fitted concentration of half-maximal effect
Summary of the method: as §5

[16] = Quantitative High-Throughput drug screen in 47 multiple myeloma cell lines against the NCATS MIPE library collection: MMM1_PLB cell viability assay (AID 1918976)
Summary of the method: as §4

[17] = Quantitative High-Throughput drug screen in 47 multiple myeloma cell lines against the NCATS MIPE library collection: Karpas620_DSMZ cell viability assay (AID 1918959); note: nearly all actives have a fitted effect of over 30% in size
Summary of the method: as §2

[18] = Quantitative High-Throughput drug screen in 47 multiple myeloma cell lines against the NCATS MIPE library collection: Karpas417_ECACC cell viability assay (AID 1918961); conditions: Karpas417 myeloma viability, CellTiter-Glo ATP luminescence, 48 h; viability (% of DMSO): at 45.8 µM (top of the series); note: potency is the fitted concentration of half-maximal effect
Summary of the method: as §3

[19] = Quantitative High-Throughput drug screen in 47 multiple myeloma cell lines against the NCATS MIPE library collection: KHM11_PLB cell viability assay (AID 1918962); note: nearly all actives have a fitted effect of over 35% in size
Summary of the method: as §2

C[C@]12CCC(=O)C=C1[C@@H]1CC1[C@H]1[C@H]3[C@@H]4C[C@H]4[C@@]4(CCC(=O)O4)[C@@]3(C)CC[C@H]12 (some centres undefined)
inactive: Potency [3] | Potency [5] | Potency [6] | Potency [8] | Potency [9] | Potency [10]
active: Potency [1] 18.7 µM | Potency [2] 20.9 µM | Potency [4] 20.9 µM | Potency [7] 20.9 µM

CN1[C@H]2CC(OC(=O)[C@@H](CO)c3ccccc3)C[C@H]1[C@H]1O[C@H]12 (some centres undefined)
inactive: Potency [1] | Potency [2] | Potency [3] | Potency [6] | Potency [11] | Potency [12] | Potency [7] | Potency [13] | Potency [9] | Potency [10]
active: Potency [8] 0.007 µM

O=c1[nH]c(=O)n([C@H]2C[C@@H](O)[C@@H](CO)O2)cc1F
active: Potency [1] 23.5 µM | Potency [2] 1.66 µM | Potency [14] 18.7 µM | Potency [6] 4.69 µM | Potency [12] 9.35 µM | Potency [15] 20.9 µM | Potency [7] 7.43 µM | Potency [16] 18.7 µM

CC(Cc1ccc(O)c(O)c1)(NN)C(=O)O (centres undefined)
inactive: Potency [1] | Potency [14] | Potency [4] | Potency [6] | Potency [12] | Potency [7] | Potency [10]
active: Potency [5] 23.5 µM | Potency [15] 26.4 µM | Potency [16] 11.8 µM

O=C1NC(=O)[C@@H](c2cn3c4c(cccc24)CCC3)[C@H]1c1c[nH]c2ccccc12
active: Potency [1] 0.0662 µM | Potency [2] 0.105 µM | Potency [3] 0.118 µM | Potency [14] 0.0469 µM | Potency [5] 16.6 µM | Potency [6] 1.66 µM | Potency [11] 0.833 µM | Potency [12] 0.0833 µM | Potency [15] 0.209 µM | Potency [7] 0.148 µM | Potency [8] 0.105 µM | Potency [13] 16.6 µM | Potency [10] 11.8 µM

CCC[C@H]1C[C@H](C(=O)N[C@@H]([C@@H]2O[C@@H](SC)[C@@H](O)[C@@H](O)[C@@H]2O)[C@H](C)Cl)N(C)C1
active: Potency [18] 0.0093 µM
inactive: Potency [17] | Potency [2] | Potency [19] | Potency [3] | Potency [6] | Potency [11] | Potency [12] | Potency [7] | Potency [10]

COc1ccnc2[nH]cc(C(=O)C(=O)N3CCN(C(=O)c4ccccc4)C[C@@H]3C)c12
active: Potency [5] 13.2 µM
inactive: Potency [17] | Potency [2] | Potency [19] | Potency [3] | Potency [4] | Potency [6] | Potency [11] | Potency [12] | Potency [15] | Potency [7] | Potency [13] | Potency [9] | Potency [10]

Cn1cc(C[C@@H](N)C(=O)O)c2ccccc21
inactive: Potency [17] | Potency [2] | Potency [3] | Potency [6] | Potency [11] | Potency [13] | Potency [10]
active: Potency [15] 2.29 µM | Potency [16] 0.645 µM | Potency [9] 0.115 µM

C=C(C)[C@@H]1CC[C@]2(C)CC[C@]3(C)[C@H](CC[C@@H]4[C@@]5(C)CC[C@H](O)C(C)(C)[C@H]5CC[C@]43C)[C@@H]12
inactive: Potency [17] | Potency [2] | Potency [3] | Potency [14] | Potency [4] | Potency [5] | Potency [6] | Potency [11] | Potency [12] | Potency [15] | Potency [7] | Potency [13] | Potency [9] | Potency [10]

CCC(C)CCCCC(=O)N[C@@H](CCN)C(=O)NC(C(=O)N[C@H](CCN)C(=O)N[C@@H]1CCNC(=O)C([C@@H](C)O)NC(=O)[C@@H](CCN)NC(=O)[C@@H](CCN)NC(=O)[C@@H](CC(C)C)NC(=O)[C@H](Cc2ccccc2)NC(=O)[C@H](CCN)NC1=O)[C@@H](C)O (stereo partly drawn) ({Octanoyl(6-Me)}-[Dab][ξThr(3R)][dDab][dDab][Dab]F[dL][dDab][dDab][ξThr(3R)]; lactam 4-C)
inactive: Potency [17] | Potency [2] | Potency [14] | Potency [5] | Potency [6] | Potency [12] | Potency [7] | Potency [8] | Potency [9] | Potency [10]

CC(C)(C)[C@H](NC(=O)c1ccc(N)c(Cl)c1)C(=O)N1CCC[C@@H]1C(=O)N[C@H](C#N)CC(=O)O
inactive: viability (% of DMSO) [17] 126% [at 3.51 µM] | viability (% of DMSO) [2] 90.2% [at 3.51 µM] | viability, percent of control [3] 130% [at 3.51 µM] | viability [6] 116% [at 3.51 µM] | viability (% of DMSO) [13] 125% [at 3.51 µM] | viability (% of control) [9] 110% [at 3.51 µM] | viability, % of control [10] 122% [at 3.51 µM]
active: Potency [12] 1.05 µM

CC(C)N(CC[C@H](c1ccccc1)c1cc(CO)ccc1O)C(C)C
inactive: Potency [17] | Potency [2] | Potency [18] | Potency [3] | Potency [11] | Potency [12] | Potency [15] | Potency [7] | Potency [13] | Potency [9] | Potency [10]

Source: PubChem BioAssay (NCATS)
